In the library only some 17% were active in any assay of this set; here they are far more common.
TDP1 cell CPT: growth inhibition of DT40 Tdp1-/-;hTDP1 cells with camptothecin (screen for TDP1 inhibitors); 12% of 420,000 active; Potency, µM (highest dose often 46.2 µM), most hits filed as inhibitors; chicken DT40 Tdp1-/-;hTDP1 cells + 20 nM CPT, ATP luminescence, 48 h; also: nearly all actives have a fitted effect of over 55% in size
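Cell growth measured by CellTiter-Glo luminescence after a minimum 48 h, 37 C compound exposure with 20 nM CPT in Tdp1-knockout DT40 cells stably expressing hTDP1, seeded 400/well; qHTS titration format.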
ClpP mod: qHTS Assay for Activators of ClpP; ATP-dependent Clp protease proteolytic subunit (Bacillus subtilis (strain 168)), P80244; purified B. subtilis ClpP, FRET peptide cleavage, 20 min; Potency, µM (highest dose often 57.5 µM); 1.9% of 340,000 active; active = well fitted falling curve with a large enough effect; inconclusive = small, poorly fitted or top-dose-only effect; inactive = no such curve, though single readings can be large or run the other way; also: the source files actives as falling curves though it sought activators and does not explain the sign; nearly all actives have a fitted effect of over 65% in size
Target sequence (P80244 whole entry, looked up): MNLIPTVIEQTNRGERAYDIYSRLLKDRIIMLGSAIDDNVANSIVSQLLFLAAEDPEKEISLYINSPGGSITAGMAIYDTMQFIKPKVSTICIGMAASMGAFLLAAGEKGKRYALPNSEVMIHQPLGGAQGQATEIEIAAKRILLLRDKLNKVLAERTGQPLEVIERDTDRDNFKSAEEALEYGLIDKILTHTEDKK
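Purified B. subtilis ClpP, 10 microg/mL final in Tris/HCl pH8 with KCl, BSA, glycerol and Tween-20, cleaved an Abz/nitrotyrosine-quenched decapeptide. Fluorescence (ex 320, em 430) was read at 0 and 20 min at room temperature. Delta was normalized to 5.8 microM ADEP and DMSO/no-enzyme controls.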
TDP1 inh: inhibitors of human tyrosyl-DNA phosphodiesterase TDP1. recombinant TDP1, AlphaScreen DNA substrate cleavage. Potency, µM (top dose mostly 130 µM), actives largely listed as inhibitors. 0.28% of 350,000 active. AID 485290; also: nearly all actives have a fitted effect of over 40% in size
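Tdp1 1 nM final; 15 min RT w/ cpd; substrate 15 nM, 5 min; beads 10 ug/ml, 10 min; AlphaScreen read. Neg ctrl: no enzyme.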
TDP1 cell noCPT: qHTS for Inhibitors of human tyrosyl-DNA phosphodiesterase 1 (TDP1): qHTS in cells in absence of CPT; DT40 Tdp1-/- hTDP1 cells, no CPT, ATP luminescence, 48 h; Potency, µM (top dose mostly 46.2 µM), hits mostly inhibitors; 15% of 420,000 active; also: nearly all actives have a fitted effect of over 55% in size
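Growth of hTDP1-complemented DT40 Tdp1-knockout cells is measured by ATP luminescence after at least 48 hr compound exposure at 37 °C, with DMSO substituting for the 20 nM CPT used in the parallel screen.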
Each line names hits and unclear results; the compound was inactive in the other large screens. Unless noted, calls follow the shape of the dose curve; as a rule, active = well fitted curve in the direction sought with a large enough effect; inconclusive = small, poorly fitted or top-dose-only effect, or another doubt; inactive = no such curve, though single readings can be large; an effect the other way counts as inactive or inconclusive.

COc1ccc(N(C(C)C(=O)NCCSCc2cccc(Cl)c2)S(C)(=O)=O)cc1 (configuration not stated)	TDP1 cell CPT inconclusive, TDP1 cell noCPT inconclusive (no result: TDP1 inh)
Nc1cc2nc[nH]c2cc1N	TDP1 cell CPT inconclusive, TDP1 inh 79µM, TDP1 cell noCPT inconclusive (no result: ClpP mod)
C=CCOc1ccc(/C=N/NC(=O)c2cc3c(OC)cc(OC)cc3[nH]2)cc1	TDP1 cell CPT inconclusive, TDP1 cell noCPT 26µM (no result: TDP1 inh)
CCc1ccc(Nc2ncc3c(n2)CC(C)(C)CC3=O)cc1	none (no result: ClpP mod)
CCCCn1nc(C(=O)NNC(=O)c2ccncc2)c2ccccc2c1=O	none
Cc1nnc(SCC(=O)NNC(=O)c2ccco2)s1	none (no result: ClpP mod)
Cc1ccc(S(=O)(=O)N2CCC(=O)N(C(COCc3cccc(C)c3)C(C)C)CC2)cc1 (configuration not stated)	TDP1 cell CPT inconclusive, TDP1 cell noCPT inconclusive
COc1ccccc1N(CC(=O)Nc1c(C)cccc1C)S(C)(=O)=O	none
COc1ccc(N2CCC(CNC(=S)Nc3ccc(C)cc3C)C2)cc1 (configuration not stated)	TDP1 cell CPT inconclusive, TDP1 cell noCPT 18µM
Cc1cccc(Cc2c(C)nc3nc(SCC(=O)NCc4ccco4)nn3c2C)c1	TDP1 cell CPT inconclusive, TDP1 cell noCPT inconclusive
CCOC(=O)N1CCN(C(=O)c2noc(C(C)C)c2[N+](=O)[O-])CC1	none
CCn1c(=O)c2cc(C(=O)NCCC(C)C)sc2c2ccccc21	TDP1 cell noCPT inconclusive (no result: TDP1 inh)
Cc1ccc2c(c1)c1c(c(=O)n(-c3cccc(Cl)c3)c(=O)n1CC(=O)Nc1c(C)cccc1C)n2C	none
O=C(CSc1n[nH]c(-c2ccccn2)n1)Nc1ccc(Cl)cc1	TDP1 cell CPT 6.5µM, TDP1 cell noCPT 4.6µM
COc1cnc(-c2cccc(C(F)(F)F)c2)c(NC(=O)c2cc3ccccc3s2)n1	TDP1 cell CPT 18µM, ClpP mod inconclusive, TDP1 cell noCPT 10µM (no result: TDP1 inh)
COc1ccc2c(c1)[nH]c1c(N3CCSCC3)ncnc12	TDP1 cell CPT 7.3µM, TDP1 cell noCPT 8.2µM (no result: ClpP mod)
N#Cc1ccccc1Cn1cc(/C=N/Nc2ccc([N+](=O)[O-])cn2)c2ccccc21	TDP1 cell CPT inconclusive, TDP1 cell noCPT 23µM (no result: ClpP mod)
COc1ccc(OCC(=O)Nc2ccc(S(=O)(=O)N(C)c3ccccc3)cc2)cc1	none
Cc1ccc(NC(=O)c2c(C)oc3ccc(O)c(CN4CCCCCC4)c23)c(C)c1	TDP1 cell CPT 9.2µM, TDP1 cell noCPT 6.5µM
Cc1ccc(-c2nnc(Nc3ccc(Cl)cc3)c3ccccc23)cc1S(=O)(=O)N1CCOCC1	TDP1 cell CPT 13µM, TDP1 cell noCPT 3.66µM
Cc1nc(NC(=O)c2cccc(Cl)c2)sc1C(=O)N1CCCCC1	TDP1 cell CPT 18.4µM, TDP1 cell noCPT 18.4µM
COc1ccc(Nc2nc(N)nc(C(F)(F)F)n2)c(OC)c1	none
COc1ccc(CN(Cc2ccco2)C(=O)COc2ccccc2Cl)cc1	TDP1 cell CPT inconclusive, TDP1 cell noCPT 23.1µM
Cc1sc2nc(CN3CCCC3)nc(N3CCN(C(=O)c4ccco4)CC3)c2c1C	none (no result: ClpP mod)
Clc1ccc(-c2nnc3c4ccccc4nc(N4CCOCC4)n23)cc1Cl	TDP1 cell CPT 18µM, TDP1 cell noCPT 10µM
Cc1nc(NCc2ccc(S(N)(=O)=O)cc2)c2c(C)c(C)sc2n1	TDP1 cell CPT inconclusive, TDP1 cell noCPT inconclusive (no result: ClpP mod)
C[N+](C)(C)CCN1CCc2ccccc21	none (no result: TDP1 inh)
Cc1ccc(C)c(OCCC(=O)OCC(=O)N2CCN(S(=O)(=O)c3ccc(Cl)cc3)CC2)c1	TDP1 cell CPT inconclusive, TDP1 cell noCPT inconclusive
CC(NC(=O)CSc1nc(-c2cccc(Cl)c2)nc2cc(=O)[nH]n12)c1nc2ccccc2n1C (configuration not stated)	none
O=C(COC(=O)c1ccccc1NCCO)Nc1cc(C(F)(F)F)ccc1N1CCOCC1	TDP1 cell CPT 18µM, TDP1 cell noCPT inconclusive
COc1ccc([C@@H]2C[C@H](c3ccccc3)Oc3cc(C)cc(C)c32)cc1	none
CCOc1ccccc1N(C)C(=O)C1CCCN(c2ncnc3onc(-c4ccc(F)cc4)c23)C1 (configuration not stated)	TDP1 cell CPT 12µM, TDP1 cell noCPT 8.2µM
Cc1ccc(-c2cc3nn(-c4ccccc4)c(N)c3c(=O)o2)cc1	TDP1 cell CPT inconclusive, ClpP mod 31.6µM, TDP1 cell noCPT 20.6µM
Cc1cccc(N=C2NC(=O)/C(=C\c3cccs3)S2)c1	TDP1 cell CPT 13µM, TDP1 cell noCPT 9.2µM
COC(=O)c1ccc(NC(=O)NC(C)c2c(-n3cccc3)sc(C)c2C)cc1 (configuration not stated)	TDP1 cell CPT inconclusive, TDP1 cell noCPT inconclusive
CSCC[C@H](NC(=O)[C@@H]1CCCN1C(=O)CNC(=O)[C@H](CCCCN)NC(=O)[C@H](Cc1cnc[nH]1)NC(=O)[C@H](CO)NC(=O)[C@H](CC(C)C)NC(=O)[C@H](CCCNC(=N)N)NC(=O)[C@@H]1CCCN1C(=O)[C@H](CCCNC(=N)N)NC(=O)[C@H](CCC(N)=O)NC(=O)[C@H](CCCNC(=N)N)NC(=O)[C@H](CCCNC(=N)N)NC(=O)[C@H](Cc1ccccc1)NC(=O)[C@@H](N)CCCCN)C(=O)N1CCC[C@H]1C(=O)N[C@@H](Cc1ccccc1)C(=O)O	none (no result: TDP1 cell CPT, ClpP mod, TDP1 cell noCPT)
Cc1ccc(-c2nnc(Nc3ccc(O)cc3)c3ccccc23)cc1S(=O)(=O)NC(C)(C)CO	TDP1 cell CPT 16.4µM, TDP1 cell noCPT 8.2µM (no result: TDP1 inh)
O=S(=O)(c1cccc(F)c1)N1CCC(c2nc3ccccc3s2)CC1	none
CC(Sc1nc(NCc2ccccc2)nc(N2CCOCC2)n1)C(=O)Nc1ccccc1 (configuration not stated)	TDP1 cell CPT inconclusive, TDP1 cell noCPT 20.6µM
CC(NC(=O)Cc1ccc(S(=O)(=O)N2CCOCC2)s1)c1ccc(Cl)c(Cl)c1 (configuration not stated)	TDP1 cell CPT inconclusive, TDP1 cell noCPT inconclusive (no result: TDP1 inh)
O=S1(=O)N=C2CCCCCN2C(c2ccccc2)N1 (configuration not stated)	none
Cc1cccc(NC(=O)CSc2n[nH]c(-c3ccncc3)n2)c1C	TDP1 cell CPT 12µM
Cc1ccc(CSCCNC(=O)CN(c2cccc(C)c2C)S(=O)(=O)c2ccccc2)cc1	TDP1 cell CPT inconclusive, TDP1 cell noCPT inconclusive (no result: TDP1 inh)
COc1ccc(-c2nc3scc(CCNS(=O)(=O)c4c(C)cc(C)cc4C)n3n2)cc1OC	TDP1 cell CPT 15µM, TDP1 cell noCPT 23µM
Cc1ccc(-n2nnnc2SCC(=O)c2cc(C)n(-c3cc(C)on3)c2C)c(C)c1	TDP1 cell CPT 23µM, TDP1 cell noCPT 23µM
COc1ccc(OC)c2c1sc(=NC(=O)c1cccc(N3C(=O)CCC3=O)c1)n2C	TDP1 cell noCPT inconclusive
COc1ccc(S(=O)(=O)Cc2ccccc2)cc1N	TDP1 cell CPT 9.2µM, TDP1 cell noCPT inconclusive
C[C@@H]1CC=C[C@H]2[C@H]1C(=O)N(Cc1ccccc1)[C@H]2c1ccc(-c2ccc(N(C)C)cc2)cc1F	TDP1 cell CPT 20.6µM, TDP1 cell noCPT 11.6µM
Cc1ccc(NC(=O)c2ccc(Cl)c(S(=O)(=O)N3CCCCC3)c2)nc1	none
COc1cc2[nH]c(=O)n(CCC(=O)NCCC(C)C)c(=O)c2cc1OC	ClpP mod 20µM
COc1cccc(CN(C)CCCn2ccc(NC(=O)OCc3ccccc3)nc2=O)c1	TDP1 cell CPT inconclusive (no result: TDP1 inh)
CCN1C(=O)[C@H]2[C@@H](c3ccc(-c4ccccc4)c(OC)c3)N[C@@](Cc3ccccc3)(C(=O)OC)[C@H]2C1=O	none
CCCS(=O)(=O)NCc1c(C)ncc2c1CCN(C(=O)c1cccc(C(F)(F)F)c1)C2	none (no result: ClpP mod, TDP1 inh)
CCN(CC)CCCNC(=O)/C(=C\c1cccn1C)NC(=O)c1cccs1	none
